Holding throughout (set-up): scale not given: direction of the effect not stated beside the values
Experiment [1] concerns the target Protein translocase subunit SecA (Escherichia coli (strain K12)) (UniProt P10408). Nature of the experiment: Assay to Identify E. coli SecA ATPase Inhibitors. Format: functional. Conditions: 30 µM.
The target of experiment [2] is T1, Ubiquitin-activating enzyme e1, putative (Leishmania donovani (strain BPK282A1)) (UniProt E9BSI1).
T1 sequence (whole entry): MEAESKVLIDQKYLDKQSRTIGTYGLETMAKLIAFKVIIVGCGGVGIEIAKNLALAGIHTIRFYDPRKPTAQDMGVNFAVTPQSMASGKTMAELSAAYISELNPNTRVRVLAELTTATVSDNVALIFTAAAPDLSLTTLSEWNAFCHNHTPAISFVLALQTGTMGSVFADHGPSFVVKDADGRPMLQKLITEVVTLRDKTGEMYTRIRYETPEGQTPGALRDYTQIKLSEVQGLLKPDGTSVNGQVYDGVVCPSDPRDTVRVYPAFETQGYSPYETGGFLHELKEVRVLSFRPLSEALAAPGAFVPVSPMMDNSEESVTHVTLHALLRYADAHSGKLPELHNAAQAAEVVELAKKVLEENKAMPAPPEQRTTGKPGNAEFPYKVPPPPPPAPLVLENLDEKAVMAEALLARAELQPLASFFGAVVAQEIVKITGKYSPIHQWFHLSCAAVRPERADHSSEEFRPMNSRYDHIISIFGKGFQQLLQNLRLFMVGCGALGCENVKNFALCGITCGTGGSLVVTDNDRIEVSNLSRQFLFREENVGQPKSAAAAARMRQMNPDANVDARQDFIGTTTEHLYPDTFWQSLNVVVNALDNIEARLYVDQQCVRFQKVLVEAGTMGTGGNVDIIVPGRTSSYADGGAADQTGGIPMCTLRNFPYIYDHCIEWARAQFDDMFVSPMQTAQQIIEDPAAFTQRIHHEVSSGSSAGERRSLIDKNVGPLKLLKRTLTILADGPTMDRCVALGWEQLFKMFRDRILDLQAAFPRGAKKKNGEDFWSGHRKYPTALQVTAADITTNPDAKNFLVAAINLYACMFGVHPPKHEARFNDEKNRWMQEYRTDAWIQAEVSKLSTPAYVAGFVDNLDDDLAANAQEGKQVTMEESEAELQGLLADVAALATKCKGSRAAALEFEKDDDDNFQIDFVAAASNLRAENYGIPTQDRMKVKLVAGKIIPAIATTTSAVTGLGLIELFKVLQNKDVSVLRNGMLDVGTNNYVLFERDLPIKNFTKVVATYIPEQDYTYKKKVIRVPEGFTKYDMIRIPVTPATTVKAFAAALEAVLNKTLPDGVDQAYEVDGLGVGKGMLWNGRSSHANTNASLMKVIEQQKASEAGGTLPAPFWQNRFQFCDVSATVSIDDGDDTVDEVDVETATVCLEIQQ
Nature of the experiment: Leishmania donovani Ubiquitin Activating Enzyme (LdE1). Format: functional. As to conditions: 30 µM.

Experiment [3] concerns the target T2, Aspartate--tRNA(Asp/Asn) ligase (Mycobacterium tuberculosis (strain ATCC 25618 / H37Rv)) (UniProt P9WFW3). Note: in the data most compounds retested in dose-response had high values.
T2 sequence (whole entry): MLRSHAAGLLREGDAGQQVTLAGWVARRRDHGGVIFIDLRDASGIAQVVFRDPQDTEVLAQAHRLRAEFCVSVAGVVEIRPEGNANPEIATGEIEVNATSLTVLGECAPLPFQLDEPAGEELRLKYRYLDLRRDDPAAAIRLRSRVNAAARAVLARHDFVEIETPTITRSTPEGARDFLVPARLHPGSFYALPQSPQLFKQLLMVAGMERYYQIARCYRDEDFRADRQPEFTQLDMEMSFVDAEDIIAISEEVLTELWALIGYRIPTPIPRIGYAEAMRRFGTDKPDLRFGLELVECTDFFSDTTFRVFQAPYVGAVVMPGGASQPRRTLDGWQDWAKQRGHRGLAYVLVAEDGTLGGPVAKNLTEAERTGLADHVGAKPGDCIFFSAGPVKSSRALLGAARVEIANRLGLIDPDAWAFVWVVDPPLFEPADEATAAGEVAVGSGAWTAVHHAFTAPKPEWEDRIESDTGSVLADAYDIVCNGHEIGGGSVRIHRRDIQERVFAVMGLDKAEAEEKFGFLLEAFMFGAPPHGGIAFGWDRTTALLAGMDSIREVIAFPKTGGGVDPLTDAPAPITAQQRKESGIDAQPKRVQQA
Nature of the experiment: Assay for Asp RNA synthetase-1 from Mycobacterium tuberculosis. The experiment is classed as functional. As to conditions: 30 µM.

Experiment [4] addresses AMP-activated protein kinase, AMPK (Homo sapiens) (UniProt P54646+O43741+P54619+Q9UGJ0+Q9Y478+Q13131+Q9UGI9). Kind of experiment: AMP-dependent Kinase enzyme assay. An in vitro enzyme assay that detects ADP turnover that is directly proportional to AMPK activity. This uses naive AMPK that is activated during the assay with MK-8722. The experiment is classed as functional. As to conditions: 30 µM.

In experiment [5] the target is Sialic acid-binding Ig-like lectin 9 (Homo sapiens) (UniProt Q9Y336). Nature of the experiment: Hs-Siglec9 ALPHAscreen SOP 20170721. As to conditions: 10 µM.
Experiment [6] concerns Trypanosoma cruzi. Kind of experiment: Trypanosoma cruzi phosphomannomutase and mannose-1-phosphate guanylyltransferase assay. As to conditions: 10 µM. Format: functional.
In experiment [7] the target is T3, Arginase-2, mitochondrial (Homo sapiens) (UniProt P78540).
T3 sequence (whole entry): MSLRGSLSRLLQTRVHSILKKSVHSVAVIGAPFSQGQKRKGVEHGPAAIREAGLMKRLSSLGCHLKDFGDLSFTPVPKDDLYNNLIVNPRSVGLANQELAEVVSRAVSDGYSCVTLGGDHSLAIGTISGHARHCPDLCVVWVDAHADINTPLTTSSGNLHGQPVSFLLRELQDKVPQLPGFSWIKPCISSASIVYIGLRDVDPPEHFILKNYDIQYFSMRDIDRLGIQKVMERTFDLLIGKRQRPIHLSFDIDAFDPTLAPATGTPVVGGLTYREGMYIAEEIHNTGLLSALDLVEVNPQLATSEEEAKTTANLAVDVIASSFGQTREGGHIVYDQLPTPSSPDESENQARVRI
Nature of the experiment: in vitro enzyme assay to detect the production of urea directly proportional to the activity of Arginase II. Note: in the data most compounds retested in dose-response had high values. Conditions: 33.3 µM. Format: functional.

For experiment [8], the target named is T4, Proteasome subunit beta (Trypanosoma cruzi) (UniProt O96673).
T4 sequence (whole entry): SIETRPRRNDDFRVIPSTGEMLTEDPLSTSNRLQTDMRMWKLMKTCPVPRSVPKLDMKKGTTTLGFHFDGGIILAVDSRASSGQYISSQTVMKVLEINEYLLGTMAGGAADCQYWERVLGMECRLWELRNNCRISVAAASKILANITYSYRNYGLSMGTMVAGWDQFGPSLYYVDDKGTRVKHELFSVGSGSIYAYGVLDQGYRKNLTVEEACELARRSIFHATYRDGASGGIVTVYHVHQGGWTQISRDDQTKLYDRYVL
Kind of experiment: Trypanosoma cruzi proteasome chymotrypsin-like activity (TcProtChymo) assay. Note: in the data most compounds retested in dose-response had high values. Format: functional. Conditions: 9.37 µM.

The species entered for experiment [9] is Homo sapiens. Kind of experiment: To identify inhibition of the IFN signalling (Jak-Stat) pathway via expression of an eGFP reporter gene under the control of an IFN-stimulated response element (ISRE) containing MxA promoter. As to conditions: 30 µM. The experiment is classed as functional. (Reporter assays use an easily measured gene product as a stand-in for the process of interest.)

The target of experiment [10] is Shiga toxin 2 (Escherichia coli O157:H7) (UniProt P09385+P09386). Kind of experiment: E. coli 0.157:H7 Shiga Toxin SOP - stx2 screening assay. The experiment is classed as functional. Conditions: 30 µM.
In experiment [11] the target is T5, Tyrosyl-tRNA synthetase, putative (Trypanosoma cruzi (strain CL Brener)) (UniProt Q4DSP6).
T5 sequence (whole entry): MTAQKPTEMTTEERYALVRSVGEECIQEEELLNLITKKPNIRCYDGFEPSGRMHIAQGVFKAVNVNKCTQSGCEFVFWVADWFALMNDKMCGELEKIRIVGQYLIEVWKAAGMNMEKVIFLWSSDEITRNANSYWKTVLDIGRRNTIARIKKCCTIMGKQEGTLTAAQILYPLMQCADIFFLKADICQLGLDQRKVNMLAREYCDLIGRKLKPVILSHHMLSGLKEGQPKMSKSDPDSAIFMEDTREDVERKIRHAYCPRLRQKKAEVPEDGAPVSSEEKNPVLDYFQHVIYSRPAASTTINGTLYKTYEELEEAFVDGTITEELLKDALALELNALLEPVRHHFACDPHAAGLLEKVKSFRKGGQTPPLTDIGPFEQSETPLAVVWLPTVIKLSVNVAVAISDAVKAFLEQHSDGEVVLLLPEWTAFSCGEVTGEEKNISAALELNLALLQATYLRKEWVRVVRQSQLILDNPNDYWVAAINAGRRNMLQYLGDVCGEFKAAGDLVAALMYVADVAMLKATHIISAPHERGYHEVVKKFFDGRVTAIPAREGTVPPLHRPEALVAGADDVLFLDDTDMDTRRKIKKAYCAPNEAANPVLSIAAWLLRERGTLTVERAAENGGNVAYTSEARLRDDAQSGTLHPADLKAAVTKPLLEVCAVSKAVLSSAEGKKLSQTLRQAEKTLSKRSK
Kind of experiment: Trypanosoma cruzi tyrosyl tRNA synthetase (TcYRS) _High Tyrosine SOP. Note: in the data most compounds retested in dose-response had high values. As to conditions: 30 µM. Format: functional.

Experiment [12] deals with T5, Tyrosyl-tRNA synthetase, putative (Trypanosoma cruzi (strain CL Brener)). Kind of experiment: Trypanosoma cruzi tyrosyl tRNA synthetase (TcYRS) SOP. The experiment is classed as functional. Conditions: 30 µM.
The target of experiment [13] is Chromo domain-containing protein 1 (Saccharomyces cerevisiae (strain ATCC 204508 / S288c) (Baker's yeast)) (UniProt P32657). Kind of experiment: ScCHD-1 Enzyme Inhibition Assay. Note: in the data most compounds retested in dose-response had high values. Format: functional. Conditions: 30 µM.

For some assays here: Potency and affinity values are given separately.

Protein translocase subunit SecA (Escherichia coli (strain K12)), sequence (P10408 whole entry): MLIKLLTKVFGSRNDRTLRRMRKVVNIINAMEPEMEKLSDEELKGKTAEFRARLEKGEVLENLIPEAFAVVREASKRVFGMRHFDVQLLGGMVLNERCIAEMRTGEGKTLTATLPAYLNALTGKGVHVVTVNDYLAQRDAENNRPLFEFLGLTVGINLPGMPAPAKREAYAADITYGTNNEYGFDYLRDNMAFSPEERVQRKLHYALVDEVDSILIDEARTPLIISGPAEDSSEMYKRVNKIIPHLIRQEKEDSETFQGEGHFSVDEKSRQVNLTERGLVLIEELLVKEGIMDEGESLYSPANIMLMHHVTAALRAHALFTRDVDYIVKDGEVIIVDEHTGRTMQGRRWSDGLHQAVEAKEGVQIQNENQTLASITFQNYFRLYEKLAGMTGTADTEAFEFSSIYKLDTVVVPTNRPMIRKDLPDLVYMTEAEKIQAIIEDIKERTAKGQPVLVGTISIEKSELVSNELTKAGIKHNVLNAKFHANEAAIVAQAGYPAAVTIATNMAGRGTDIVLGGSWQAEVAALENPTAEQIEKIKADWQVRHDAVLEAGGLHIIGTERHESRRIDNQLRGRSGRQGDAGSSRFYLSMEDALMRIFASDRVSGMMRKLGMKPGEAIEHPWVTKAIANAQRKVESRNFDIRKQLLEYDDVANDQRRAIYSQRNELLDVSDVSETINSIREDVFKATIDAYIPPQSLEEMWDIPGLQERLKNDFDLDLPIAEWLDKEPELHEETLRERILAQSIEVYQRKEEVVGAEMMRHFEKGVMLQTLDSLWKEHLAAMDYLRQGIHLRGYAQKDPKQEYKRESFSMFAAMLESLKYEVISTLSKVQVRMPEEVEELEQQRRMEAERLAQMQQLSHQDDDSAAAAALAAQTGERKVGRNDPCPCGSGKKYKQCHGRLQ
Chromo domain-containing protein 1 (Saccharomyces cerevisiae (strain ATCC 204508 / S288c) (Baker's yeast)), sequence (P32657 whole entry, the tested form may be a part): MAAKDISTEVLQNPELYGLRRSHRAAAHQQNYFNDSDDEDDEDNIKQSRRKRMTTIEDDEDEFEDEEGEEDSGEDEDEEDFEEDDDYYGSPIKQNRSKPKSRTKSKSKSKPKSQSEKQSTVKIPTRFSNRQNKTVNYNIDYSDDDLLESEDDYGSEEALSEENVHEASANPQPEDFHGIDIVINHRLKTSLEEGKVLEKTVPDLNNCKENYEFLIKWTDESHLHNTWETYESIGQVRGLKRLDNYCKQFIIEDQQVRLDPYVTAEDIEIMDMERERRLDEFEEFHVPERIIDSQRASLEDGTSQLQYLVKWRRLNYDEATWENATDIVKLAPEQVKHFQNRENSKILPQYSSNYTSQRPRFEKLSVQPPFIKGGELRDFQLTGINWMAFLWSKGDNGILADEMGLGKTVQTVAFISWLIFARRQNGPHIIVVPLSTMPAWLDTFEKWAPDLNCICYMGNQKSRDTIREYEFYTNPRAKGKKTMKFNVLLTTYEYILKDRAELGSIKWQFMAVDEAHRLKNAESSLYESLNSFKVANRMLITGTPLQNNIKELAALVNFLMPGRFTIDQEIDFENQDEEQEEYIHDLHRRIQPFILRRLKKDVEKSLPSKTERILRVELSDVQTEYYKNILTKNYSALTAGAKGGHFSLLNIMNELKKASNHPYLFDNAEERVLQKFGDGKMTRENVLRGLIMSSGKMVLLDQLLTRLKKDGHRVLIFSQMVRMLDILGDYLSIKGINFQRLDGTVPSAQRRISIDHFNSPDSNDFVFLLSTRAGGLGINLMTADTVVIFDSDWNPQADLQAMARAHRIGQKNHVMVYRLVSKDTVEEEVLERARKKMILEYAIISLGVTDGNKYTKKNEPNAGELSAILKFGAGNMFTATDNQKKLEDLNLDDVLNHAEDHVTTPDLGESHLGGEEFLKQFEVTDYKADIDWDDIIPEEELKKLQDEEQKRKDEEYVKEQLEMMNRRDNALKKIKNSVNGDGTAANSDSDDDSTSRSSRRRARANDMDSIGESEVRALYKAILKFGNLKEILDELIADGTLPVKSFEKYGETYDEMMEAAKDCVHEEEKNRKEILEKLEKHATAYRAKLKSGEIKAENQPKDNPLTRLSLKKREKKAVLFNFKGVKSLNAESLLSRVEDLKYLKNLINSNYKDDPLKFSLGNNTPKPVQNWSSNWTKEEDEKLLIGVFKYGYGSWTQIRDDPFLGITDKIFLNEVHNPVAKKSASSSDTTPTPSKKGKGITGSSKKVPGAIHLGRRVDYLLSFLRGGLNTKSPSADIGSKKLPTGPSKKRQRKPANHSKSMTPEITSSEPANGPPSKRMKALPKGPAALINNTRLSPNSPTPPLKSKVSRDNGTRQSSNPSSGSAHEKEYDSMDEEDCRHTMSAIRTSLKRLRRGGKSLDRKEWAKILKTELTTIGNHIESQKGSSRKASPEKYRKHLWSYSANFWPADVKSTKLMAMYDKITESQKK
Sialic acid-binding Ig-like lectin 9 (Homo sapiens), sequence (Q9Y336 whole entry): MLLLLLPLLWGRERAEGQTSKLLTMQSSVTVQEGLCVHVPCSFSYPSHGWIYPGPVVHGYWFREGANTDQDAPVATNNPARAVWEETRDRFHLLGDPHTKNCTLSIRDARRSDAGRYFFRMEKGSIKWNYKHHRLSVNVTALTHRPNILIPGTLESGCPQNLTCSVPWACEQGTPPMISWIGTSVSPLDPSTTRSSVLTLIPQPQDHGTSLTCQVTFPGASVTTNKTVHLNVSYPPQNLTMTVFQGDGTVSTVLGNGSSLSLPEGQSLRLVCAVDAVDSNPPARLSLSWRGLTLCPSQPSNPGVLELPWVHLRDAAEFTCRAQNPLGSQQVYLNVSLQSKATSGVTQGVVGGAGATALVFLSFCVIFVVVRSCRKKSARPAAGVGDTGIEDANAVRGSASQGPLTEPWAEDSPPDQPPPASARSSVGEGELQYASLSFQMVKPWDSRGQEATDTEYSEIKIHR

As for `Cc1n[nH]c2c1C(c1ccc(O)c(Cl)c1)SCC(=O)N2` (stereo not given), the Percent Effect in experiment [1] is -3.6%; in experiment [2] it was 4%; in experiment [3] it was -0.755%; in experiment [4], 21.6%; in [5], 4.97%; in experiment [6], -3.73%. Moreover, the Percent Effect is -6.16% in experiment [7]; 5.18% in experiment [8]; 10.7% in [9]; -29.6% in experiment [10]; 9.52% in [11]; 15.4% in experiment [12]. Further, the Percent Effect in [13] was -4.99%.
With `Cc1noc(C)c1CN1C[C@H](OCC2CC2)[C@H]2OCCC[C@H]21`, the Percent Effect in experiment [1] is -4.83%; in [2], 8.11%; in [3], -3.74%; in [4], -3.37%; in experiment [5], 5.64%; in experiment [6], 0.293%. The Percent Effect is 4.71% in [7]; 8.84% in experiment [8]; -6.54% in experiment [9]; -3.9% in [10]; 7.53% in experiment [11]; 11.1% in experiment [12]. The Percent Effect in [13] was -10.2%.
On to `c1cncc(CO[C@H]2CC[C@H]3[C@@H]2OCCN3C2CCOCC2)c1`, for which the Percent Effect in [1] is 1.26%; in experiment [2] it was 2.74%; in experiment [3], 0.0456%; in experiment [4], -4.02%; in [5], 5.81%; in experiment [6], 7.14%. Besides, the Percent Effect was -0.399% in [7]; 4.37% in experiment [8]; -1.77% in experiment [9]; -20.6% in experiment [10]; 3.12% in experiment [11]; 8.64% in [12]. Moreover, in [13], the Percent Effect worked out at 1.15%.
For the compound `O=C(c1cc(-n2cnnn2)ccc1Cl)N1CCC2(CC1)OCCO2`, the Percent Effect in experiment [1] is -3.84%; in [2], 5.26%; in [3], 0.24%; in experiment [4], 3.99%; in experiment [5] it was 7.5%; in experiment [6] it was -3.21%. In addition, the Percent Effect is -3.55% in experiment [7]; 8.53% in experiment [8]; 7.36% in experiment [9]; -4.29% in experiment [10]; 3.19% in experiment [11]; 5.2% in [12]. Besides, the Percent Effect in experiment [13] is -4.14%.
On to `COCC(=O)NC(C)Cc1cccc(Br)c1` (stereo not given), for which the Percent Effect is -8.66% in [1]; 13.2% in [2]; -1.17% in experiment [3]; -9.62% in experiment [4]; 6.28% in [5]; 10.3% in experiment [6]. The Percent Effect is -0.383% in experiment [7]; 9.19% in [8]; 12.7% in experiment [9]; -16.5% in experiment [10]; 7.35% in [11]; 19.5% in [12]. In experiment [13], the Percent Effect was -12.4%.

(Values after ChEMBL document CHEMBL3988442, “University of Dundee, Small-Polar-MMV Screening Library” (2021).)
